According to PubChem BioAssay (EPA / NIEHS):
Active and inactive are the calls of the source. The calls were made as follows: active = hit-call score of the fitted dose curve at least 0.9, where 1 is the maximum; inactive = score below 0.9.

Experiments:
[1] = BSK_LPS_SRB: Viability Assessment in the BioMAP Diversity Plus: LPS Assay (AID 2283079); details: primary human HUVEC with PBMC;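 also: total protein by sulforhodamine B absorbance as a cytotoxicity measure; measured one day after compound addition; fitted in both directions against DMSO so loss or gain of signal counts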
Method in brief: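 Overt cytotoxicity was gauged by sulforhodamine B total-protein staining in a primary human vascular endothelial and mononuclear cell co-culture 24 h post-dosing. Activity was fitted in both directions relative to DMSO.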

[2] = read-out: Interleukin-1 alpha (IL1a), IL1A (gene 3552); experiment: BSK_LPS_IL1a: BioMAP Diversity Plus: LPS Assay for Interleukin-1 alpha (IL1a) Biomarker Activity (AID 2283080); details: primary human HUVEC with PBMC; actives raise or lower the signal
Method in brief: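 Measured: IL-1 alpha via ELISA at 24 h in LPS-activated human umbilical vein endothelium–PBMC co-culture. Baseline: DMSO, bidirectional fitting.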

[3] = read-out: Monocyte Chemoattractant Protein-1 (MCP1), CCL2 (gene 6347); experiment: BSK_LPS_MCP1: BioMAP Diversity Plus: LPS Assay for Monocyte Chemoattractant Protein-1 (MCP1) Biomarker Activity (AID 2283081); details: primary human HUVEC with PBMC; actives raise or lower the signal;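 as to AC50: secreted MCP-1 protein quantified by ELISA in culture supernatant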
Method in brief: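 LPS-stimulated HUVEC/PBMC co-culture; chemical, 24 h; MCP-1 by ELISA; bidirectional fit vs DMSO; cytotoxicity via SRB (0.1% stain, 10% TCA fix, 560 nm) in parallel wells.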

[4] = BSK_LPS_PGE2: BioMAP Diversity Plus: LPS Assay for Prostaglandin E2 (PGE2) Biomarker Activity (AID 2283082); details: primary human HUVEC with PBMC; actives raise or lower the signal;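 as to AC50: secreted prostaglandin E2 measured by ELISA in LPS-stimulated co-culture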
Method in brief: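 HUVEC plus PBMC co-culture stimulated with LPS; secreted PGE2 quantified by ELISA 24 h after chemical dosing. Activity fitted bidirectionally against DMSO as negative control and baseline; parallel SRB total-protein staining served as cytotoxicity check.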

[5] = read-out: Macrophage colony-stimulating factor (MCSF), CSF1 (gene 1435); experiment: BSK_LPS_MCSF: BioMAP Diversity Plus: LPS Assay for Macrophage colony-stimulating factor (MCSF) Biomarker Activity (AID 2283083); details: primary human HUVEC with PBMC; actives raise or lower the signal
Method in brief: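 Compound is added to a human vascular primary co-culture of umbilical vein endothelium and blood mononuclear cells. After 24 h, M-CSF is quantified by ELISA. Signal changes are fitted in both directions against DMSO.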

[6] = read-out: Tissue Factor, F3 (gene 2152); experiment: BSK_LPS_TissueFactor: BioMAP Diversity Plus: LPS Assay for Tissue Factor Biomarker Activity (AID 2283084); details: primary human HUVEC with PBMC; actives raise or lower the signal
Method in brief: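 In this co-culture system of umbilical vein endothelium with PBMC, stimulated with LPS, cell-surface CD142 is detected by ELISA at 24 h. Endpoint values derive from bidirectional fitting, DMSO serving as baseline.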

[7] = read-out: Tumor necrosis factor (Homo sapiens) (UniProt P01375); experiment: BSK_LPS_TNFa: BioMAP Diversity Plus: LPS Assay for Tumour Necrosis Factor alpha (TNFa) Biomarker Activity (AID 2283085); details: primary human HUVEC with PBMC; actives raise or lower the signal;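 as to AC50: TNFa protein level quantified by ELISA in the co-culture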
Method in brief: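 Human umbilical vein endothelial cells co-cultured with PBMC were exposed to test chemical and TNFa measured by ELISA 24 h after dosing. Bidirectional curve fitting was done relative to DMSO as negative control and baseline.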

[8] = read-out: Vascular cell adhesion molecule 1 (VCAM1), VCAM1 (gene 7412); experiment: BSK_LPS_VCAM1: BioMAP Diversity Plus: LPS Assay for Vascular cell adhesion molecule 1 (VCAM1) Biomarker Activity (AID 2283086); details: primary human HUVEC with PBMC; actives raise or lower the signal
Method in brief: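 Human umbilical vein endothelial cells co-cultured with peripheral blood mononuclear cells under LPS stimulation were exposed to test chemical for 24 h. VCAM-1 levels were then measured by ELISA, with bidirectional curve fitting relative to DMSO as negative control and baseline.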

[9] = read-out: CD38, CD38 (gene 952); experiment: BSK_SAg_CD38: BioMAP Diversity Plus: SAg Assay for CD38 Biomarker Activity (AID 2283087); details: primary human HUVEC with PBMC; actives raise or lower the signal
Method in brief: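 Fluorescence ELISA of cell-surface CD38 served as the read-out, with either increase or decrease fitted against DMSO controls. Cells were a human umbilical vein endothelium plus PBMC co-culture under SEB/TSST-1 stimulation, measured 24 h after dosing.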

[10] = read-out: CD40, CD40 (gene 958); experiment: BSK_SAg_CD40: BioMAP Diversity Plus: SAg Assay for CD40 Biomarker Activity (AID 2283088); details: primary human HUVEC with PBMC; actives raise or lower the signal
Method in brief: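 Fluorescence ELISA read-out of CD40 from umbilical vein endothelium plus peripheral blood mononuclear cells, sampled 24 h after dosing. Values come from bidirectional curve fitting with DMSO as baseline.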

Tumor necrosis factor (Homo sapiens), sequence (P01375 whole entry, looked up): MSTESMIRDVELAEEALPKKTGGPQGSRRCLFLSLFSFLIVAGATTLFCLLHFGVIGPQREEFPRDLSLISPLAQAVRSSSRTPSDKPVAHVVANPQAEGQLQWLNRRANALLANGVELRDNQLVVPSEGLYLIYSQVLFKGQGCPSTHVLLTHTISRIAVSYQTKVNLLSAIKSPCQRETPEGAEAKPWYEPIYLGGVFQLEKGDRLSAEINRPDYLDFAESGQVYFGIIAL

Compound | AC50 [1] | AC50 [2] | AC50 [3] | AC50 [4] | AC50 [5] | AC50 [6] | AC50 [7] | AC50 [8] | AC50 [9] | AC50 [10] | outcome [1] | outcome [2] | outcome [3] | outcome [4] | outcome [5] | outcome [6] | outcome [7] | outcome [8] | outcome [9] | outcome [10]
CC(C)Nc1ccc(Nc2ccccc2)cc1 | 15.8 µM (active) | 9.74 µM (active) | 10.1 µM (active) | 0.0166 µM (active) | 8.91 µM (active) | 8.74 µM (active) | 12.7 µM (active) | 10.2 µM (active) | 4.14 µM (active) | 13.1 µM (active) |  |  |  |  |  |  |  |  |  | 
c1nc[nH]n1 |  |  |  |  |  |  |  |  |  |  | inactive | inactive | inactive | inactive | inactive | inactive | inactive | inactive | inactive | inactive
CSC(C)(C)C=NO |  |  |  |  |  |  |  |  |  |  | inactive | inactive | inactive | inactive | inactive | inactive | inactive | inactive | inactive | inactive
OCC1CO1 (stereo not given) |  |  |  |  |  |  |  |  |  |  | inactive | inactive | inactive | inactive | inactive | inactive | inactive | inactive | inactive | inactive
Cc1ccc2c(c1N)C(=O)c1ccccc1C2=O |  |  |  |  |  | 20 µM (active) |  |  | 12.6 µM (active) |  | inactive | inactive | inactive | inactive | inactive |  | inactive | inactive |  | inactive
O=C(O)C(F)(F)OC(F)(F)C(F)(F)OC(F)(F)C(=O)O |  |  |  |  |  |  |  |  |  |  | inactive | inactive | inactive | inactive | inactive | inactive | inactive | inactive | inactive | inactive
CCCCC(CC)COC(=O)c1c(Br)c(Br)c(Br)c(Br)c1C(=O)OCC(CC)CCCC (stereo not given) |  |  |  |  |  |  |  |  |  |  | inactive | inactive | inactive | inactive | inactive | inactive | inactive | inactive | inactive | inactive
O=C(O)C1C(C(=O)O)C2(Cl)C(Cl)=C(Cl)C1(Cl)C2(Cl)Cl (stereo not given) |  |  |  |  |  |  |  |  |  |  | inactive | inactive | inactive | inactive | inactive | inactive | inactive | inactive | inactive | inactive
CCCCCCCc1ccc(O)cc1 | 37.2 µM (active) | 31.2 µM (active) | 36.5 µM (active) | 2.95 µM (active) | 32 µM (active) | 38.1 µM (active) | 30.8 µM (active) | 36.2 µM (active) | 35.7 µM (active) | 35.6 µM (active) |  |  |  |  |  |  |  |  |  | 
c1ccc2c(c1)Nc1ccccc1S2 |  |  |  | 0.374 µM (active) |  |  | 0.148 µM (active) |  |  | 26.8 µM (active) | inactive | inactive | inactive |  | inactive | inactive |  | inactive | inactive | 
O=C(O)C(F)(F)OC(F)(F)C(F)(F)OC(F)(F)F |  |  |  |  |  |  |  |  |  |  | inactive | inactive | inactive | inactive | inactive | inactive | inactive | inactive | inactive | inactive
CCOC(=O)c1ccccc1C(=O)OCC |  |  |  |  |  |  |  |  |  |  | inactive | inactive | inactive | inactive | inactive | inactive | inactive | inactive | inactive | inactive
CCCCN(CCCC)N=O |  |  |  |  |  |  |  |  |  |  | inactive | inactive | inactive | inactive | inactive | inactive | inactive | inactive | inactive | inactive
CN(C)C(=O)Cl |  |  |  |  |  |  |  |  |  |  | inactive | inactive | inactive | inactive | inactive | inactive | inactive | inactive | inactive | inactive
ClC1=C(Cl)C2(Cl)C3C(Cl)C(Cl)CC3C1(Cl)C2(Cl)Cl (stereo not given) | 29.9 µM (active) | 26 µM (active) | 33.2 µM (active) |  | 27.9 µM (active) | 31.5 µM (active) | 32.7 µM (active) | 29.2 µM (active) | 29.7 µM (active) | 24.4 µM (active) |  |  |  | inactive |  |  |  |  |  | 
Cc1ccc([N+](=O)[O-])cc1C |  |  |  |  |  |  |  |  |  |  | inactive | inactive | inactive | inactive | inactive | inactive | inactive | inactive | inactive | inactive
COCCOCCO |  |  | 27.5 µM (active) |  |  |  |  |  |  |  | inactive | inactive |  | inactive | inactive | inactive | inactive | inactive | inactive | inactive
CCCCOCCOP(=O)(OCCOCCCC)OCCOCCCC |  |  |  |  |  |  |  |  |  |  | inactive | inactive | inactive | inactive | inactive | inactive | inactive | inactive | inactive | inactive
CCCCc1ccccc1 |  |  |  |  |  |  |  |  |  |  | inactive | inactive | inactive | inactive | inactive | inactive | inactive | inactive | inactive | inactive
O=P(Oc1ccccc1)(Oc1ccccc1)Oc1ccccc1 | 30.6 µM (active) |  | 30 µM (active) |  | 32.1 µM (active) |  | 3.97 µM (active) | 20 µM (active) | 31.7 µM (active) | 25.9 µM (active) |  | inactive |  | inactive |  | inactive |  |  |  | 
CCC1(c2ccccc2)C(=O)N=C(O)NC1=O (stereo not given) |  |  |  |  |  |  |  |  |  |  | inactive | inactive | inactive | inactive | inactive | inactive | inactive | inactive | inactive | inactive
